Compound activity: PubChem, National Center for Advancing Translational Sciences (NCATS)
D1 PAM: Potentiators of Human D1 Dopamine Receptor: qHTS | HEK293 TREx D1 cells, calcium flux, dopamine EC20 potentiation | AID 504651, 2011 | hit rate 0.036% among 360,000 | potentiation, % at 10 µM; in the data active = potentiation above about 30%
Target sequence (P21728 whole entry, looked up): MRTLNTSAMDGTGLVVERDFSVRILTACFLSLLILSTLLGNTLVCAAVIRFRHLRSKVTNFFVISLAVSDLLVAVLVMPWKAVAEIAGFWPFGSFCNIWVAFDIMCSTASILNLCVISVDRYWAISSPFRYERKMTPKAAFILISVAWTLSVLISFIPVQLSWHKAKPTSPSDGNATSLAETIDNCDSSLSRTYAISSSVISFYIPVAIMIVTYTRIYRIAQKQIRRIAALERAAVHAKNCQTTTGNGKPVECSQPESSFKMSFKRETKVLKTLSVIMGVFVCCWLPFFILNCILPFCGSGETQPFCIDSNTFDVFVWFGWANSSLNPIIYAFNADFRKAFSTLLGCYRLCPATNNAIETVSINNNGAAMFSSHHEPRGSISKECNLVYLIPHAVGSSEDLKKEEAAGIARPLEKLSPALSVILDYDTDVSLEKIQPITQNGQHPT
D1 agonist: Allosteric Agonists of the Human D1 Dopamine Receptor: qHTS; HEK293 T-REx D1 cells, calcium flux, agonist mode; activation, % at 2 µM; hit rate 1% among 360,000; AID 504660, 2011; in the data active = activation above about 30%
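Inducible HEK293 T-REx D1 cells, force-coupled to calcium signalling, were plated at 4000 cells/well with tetracycline and held overnight at 30 C. After no-wash calcium dye loading, compound-evoked calcium rise over 180 s flagged agonists.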
D3 antag: qHTS of D3 Dopamine Receptor Antagonist: qHTS. D(3) dopamine receptor (Homo sapiens), P35462. D3R cells, DiscoveRx beta-arrestin luminescence, antagonist mode; hits give low values. max response, negative = inhibition, %. hit rate 2.5% among 360,000; in the data active = max response below about -50%
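Cells expressing the human receptor were seeded at 1500 cells/well, incubated overnight at 37 degrees C in 5% CO2, then exposed to library compounds with dopamine controls for 90 minutes at 37 degrees C before luminescent detection.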
D1 antagonist: Antagonist of Human D 1 Dopamine Receptor: qHTS | HEK293 TREx D1 cells, calcium flux, dopamine EC80; hits give low values | hit rate 3.2% among 360,000 | AID 504652, 2011 | D(1A) dopamine receptor (Homo sapiens), P21728 | activity change, negative = inhibition, % at 10 µM; in the data active = activity change below about -30%
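Calcium flux readout: force-coupled, inducible Hek293 Trex D1 line, cells induced overnight at 30 C with tetracycline, dye-loaded 30–90 min at RT. Antagonism scored against EC80 dopamine challenge given 180 s after compound.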
DRD3 agonist: qHTS of D3 Dopamine Receptor Agonist: qHTS; D3R DiscoveRx beta-arrestin cells, luminescence, 90 min; max activation, %; hit rate 0.58% among 410,000; in the data active = max activation above about 30%
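Cells at 1500/well, incubated overnight, then treated with pinned compounds (dopamine as control) for 90 min at 37 degrees C. DiscoveRx reagent added for 30 - 60 minutes at room temperature; luminescence read.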
Large screens that a line does not name were inactive. Compounds with a hit are over-represented: about 6% of the library has one in this group of screens.

O=C(Cc1nnc(-c2nc3ccccc3[nH]2)o1)Nc1cc(C(F)(F)F)ccc1Cl	none (no result: D3 antag, DRD3 agonist)
CCN(CC)c1ccc(NC(=O)CN2CCN(c3ccc(F)cc3)CC2)cc1	none
Cn1ccsc1=NC(=O)c1ccccc1F	none
Cc1[nH]c2ccccc2c1/C=C/C(=O)c1ccncc1	D1 agonist 55
COc1nccnc1NS(=O)(=O)c1ccc(NC(=S)NC(=O)c2cccnc2)cc1	none
O=[N+]([O-])c1ccc(NCc2ccccc2)nc1	D3 antag inconclusive, D1 antagonist -35
Cc1c(NC(=O)CN2C(=O)NC(C)(c3ccccc3)C2=O)c(=O)n(-c2ccccc2)n1C (centres undefined)	D1 antagonist -32
COc1ccccc1OCCCN1CCC(C(O)(c2ccccc2)c2ccccc2)CC1	D3 antag -85 (no result: D1 PAM, D1 agonist, D1 antagonist)
CCOC(=O)c1c(S(=O)(=O)N2CCC(C(=O)N3CCN(c4ccc(F)cc4)CC3)CC2)c(C)n(C)c1C	none (no result: D3 antag)
O=C(Cn1ncc2c(Cl)cccc21)NCc1cccc(Br)c1	D1 antagonist -30 (no result: D3 antag)
CCCCN1C(=O)/C(=C/C=C2\SCCN2C)SC1=S	D1 agonist 94, D1 antagonist -39
CCCCCCCC/C=C\CCCCCCCC(=O)NCc1ccc(O)c(OC)c1	none (no result: D1 PAM, D1 agonist, D3 antag, D1 antagonist)
CN(C)c1cc[n+](CC(=O)Nc2cc(C(F)(F)F)ccc2Cl)cc1	D3 antag -58.7
NS(=O)(=O)c1ccc(-n2nncc2C23CC4CC(CC(C4)C2)C3)cc1	D1 antagonist -90.8
S=c1sc2c(Cl)ncnc2n1-c1ccccc1	D3 antag -61, D1 antagonist -44
CC(=O)n1c2ccccc2c2ccccc21	none
CCOc1ccc(C(=O)c2cn(CC(=O)Nc3cc(OC)cc(OC)c3)c3ccc(F)cc3c2=O)cc1	none (no result: D3 antag)
COc1ccc(N2CCN(c3ncnc4c3nc3n4CCCCC3)CC2)cc1	D1 antagonist -35 (no result: D3 antag)
COC(=O)c1ccccc1Oc1cnc2ccccc2n1	none
Cc1cccc(N2CCN(C(=O)Nc3ccc(F)cc3)CC2C)c1 (centres undefined)	D1 agonist 32.6 (no result: D3 antag)
C=CCN1C2CCCC1CC(NC(=S)Nc1ccc(Cl)cc1)C2 (centres undefined)	D1 antagonist -84.4
CCOC(=O)c1cc(-c2ccccc2)n(-c2cccc(C(=O)N(C)c3ccc(C)cc3)c2)c1C	none (no result: D3 antag)
Cn1c(=O)c2c(nc(SCC(=O)NCc3ccc4c(c3)OCO4)n2Cc2ccc(F)cc2)n(C)c1=O	D1 antagonist -36.8
Cc1cccc(C)c1NC(=O)N1CCC(c2nc3ccccc3o2)CC1	D3 antag -75
CCOC(=O)C1=C(C)OC(N)=C(C#N)C1c1ccccc1 (centres undefined)	none
CC1CN(C(=O)COC(=O)c2cncc(Br)c2)CC(C)O1 (centres undefined)	D3 antag -54 (no result: D1 PAM, D1 agonist, D1 antagonist)
O=S(=O)(NCCc1cn(S(=O)(=O)c2ccccc2)c2ccccc12)c1ccccc1	none (no result: D3 antag, DRD3 agonist)
CC(=O)Nc1cc(C(=O)O)ccc1S(=O)(=O)c1ccc(C)cc1	none
CC(C)NC(=O)CSc1nnc(-c2ccco2)n1N	D1 antagonist -67
CCSc1nnc2c(n1)OC(c1sccc1C)N(C(C)=O)c1ccccc1-2 (centres undefined)	none (no result: D3 antag)
COc1ccccc1N1CCN(C(=O)Cn2ncc3ccsc3c2=O)CC1	none (no result: D3 antag)
Cc1nn2c(N3CCN(C)CC3)c3c(nc2c1-c1ccccc1)CCCC3	D3 antag -50
COc1ccc(C(CNC(=O)CNC(=O)c2cccc(Cl)c2)N2CCCC2)cc1 (centres undefined)	D1 antagonist -37 (no result: D1 PAM)
O=C(Cn1c(=O)c2cccn2c2ccccc21)NCc1cccc(F)c1	none
CCC(C)c1nc2c(c(N3CCC3=O)c1-c1ccccc1)CCCC2 (centres undefined)	DRD3 agonist 62 (no result: D1 PAM, D1 agonist, D1 antagonist)
CC1OC(Nc2cccc3ccccc23)C(O)C(O)C1O (centres undefined)	D3 antag inconclusive
CCCCC(=O)NC(c1ccc(N(C)C)cc1)c1ccc2cccnc2c1O (centres undefined)	none
Fc1ccccc1N1CCN(c2ncnc3[nH]ncc23)CC1	none
Cc1cccnc1NC1CCCCC1	none
